# Data reported in PubChem BioAssay AID743167 (National Center for Advancing Translational Sciences (NCATS), 2013).
# Results filed as inconclusive are left out. Calls of active or inactive are those of the source. Calls follow the shape of the dose curve; as a rule, active = well fitted activation curve with a large enough effect; inconclusive = small, poorly fitted or top-dose-only effect; inactive = flat fitted curve, though single readings scatter.
# Test: Extended Characterization of HPGD Inhibitors: PGE2 Assay in A549 Cells
# Conditions: PGE2 HTRF level, 16 h
# Excerpt: The central role of HPGD is to inactivate prostaglandins such as prostaglandin E2 (PGE2) or prostaglandin D2 (PGD2). These prostaglandins are involved in a number of processes, including inflammation, differentiation, and cellular signaling, which makes HPGD an important target for pharmacological intervention. A number of prostaglandins of particular biological interest have been identified as substrates of HPGD. […] Over-production of PGE2 has been reported to promote tumor-associated neovascularization, cell proliferation, and tumor growth. […] In this orthogonal assay, we set out to measure if compounds were able to increase PGE2 production NIH Chemical Genomics Center [NCGC] NIH Molecular Libraries Probe Centers Network [MLPCN] MLPCN Grant: MH084681 Assay Submitter (PI): Structural Genomics Consortium
# A549 cells, LNCaP cells or media were dispensed in 384-well plates (ProxiPlate-384 Plus, PerkinElmer, Shelton, CT) at 5,000 cells/9.9 uL/well using a CappAero384 multichannel pipette (Odense, Denmark). Separately on the plate, 10 uL of PGE2 calibration standards at a starting assay concentration of 5,000 pg/mL (1:2 dilution, 12-points, n = 1, prepared in media, Cisbio, Bedford, MA) were dispensed. Compounds (100 nL, final concentration range from 41.9 nM to 100 uM) were transferred using an ATS Acoustic Liquid Dispenser (EDC Biosystems, Fremont, CA). After being mixed using an automated liquid handler (CyBio, Jena, Germany), samples were incubated (37 deg C, 5% CO2, under a humidified atmosphere) for 16 hours. PGE2 labeled conjugates were added to each well, first 5 uL of PGE2-d2, followed by 5 uL of anti-PGE2-cryptate, centrifuged (1,500 rpm, 15 sec) and incubated (RT, protected from light) for 5 hours. Time-resolved fluorescence intensity (320 nm excitation, 615 and 665 nm emission) was measured using an Envision plate reader (PerkinElmer). Data was expressed as the ratio of 665 nm/615 nm emissions. Concentration (pg/mL) of samples were calculated from a 4-parameter logistic calibration curves of the PGE2 standards.
row,Structure (SMILES),Potency
1,Cc1cc(-c2nnc3n2CCCCC3)c(C)n1-c1ccc(F)cc1,0.662 µM (active)
